Assay outcomes from PubChem.
FBW7 activator – human FBW7 E3 ligase activation, primary screen | Q969H0 | AlphaScreen FBW7–phospho-cyclin E peptide binding, activator screen | normalized activity (activation), % at 26.1 µM | 650,000 tested, 0.13% active; in the data active means normalized activity above about 1.9%;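 further: purified mutant Fbw7 with reduced substrate affinity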
MITF primary – blocks human microphthalmia-associated transcription factor | O75030 | AlphaScreen MITF homodimerization, bead proximity signal | inhibition, % at 2.6 µM | 650,000 tested, 0.91% active | AID 1259374; in the data active means inhibition above about 50%
GPR151 ag – activates the human receptor GPR151; Q8TDV0; PathHunter beta-arrestin GPR151 cells, luminescence; AID 1508602; activation, % at 11.2 µM; 650,000 tested, 1% active; in the data active means activation above about 4.9%
TEAD-YAP inh – TEAD-YAP interaction inhibition. 640,000 tested, 1.4% active. inhibition, % at 9.12 µM. HEK-TIYL cells, TEAD-Gal4/YAP UAS-luciferase luminescence. AID 1259422; in the data active means inhibition above about 32%
GPR151 confirm – confirmation of human GPR151 activators | activation, % at 11.2 µM | shares compounds with GPR151 ag | GPR151 PathHunter beta-arrestin cells, luminescence, 90 min; % of EA-reagent control over plate median | 6,700 tested, under 10 active;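 active means mean percent activation across replicates above the confirmation screen cutoff of 4.91%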
GPR119 counter – GPR119 activation, counter-screen for GPR151 activators | activation, % at 11.2 µM | shares compounds with GPR151 ag | GPR119 PathHunter beta-arrestin cells, luminescence, 90 min; 0 = compound-well median, 100 = enzyme-acceptor control | 6,700 tested, 0.3% active;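 active means mean percent activation in the counterscreen above 29.09%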;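 further: counterscreen on off-target GPR119 to flag nonselective hits from the GPR151 activator screen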
Target sequence (Q8TDV5 whole entry, looked up): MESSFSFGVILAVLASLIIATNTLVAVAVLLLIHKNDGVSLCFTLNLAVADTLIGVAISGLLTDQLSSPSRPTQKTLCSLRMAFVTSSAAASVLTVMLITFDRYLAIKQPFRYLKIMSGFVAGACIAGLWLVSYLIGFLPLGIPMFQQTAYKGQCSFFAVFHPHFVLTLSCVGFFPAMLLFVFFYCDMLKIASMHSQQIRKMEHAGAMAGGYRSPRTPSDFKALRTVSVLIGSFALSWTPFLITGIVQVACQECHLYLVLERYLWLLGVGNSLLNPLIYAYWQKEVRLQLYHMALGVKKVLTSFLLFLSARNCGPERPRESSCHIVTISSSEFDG
Hits are given with their value; - = inactive; . = not tested or not shown. A selection: hits, their analogues and other compounds. The true share with any hit is near 3.5%.

SMILES	FBW7 activator	MITF primary	GPR151 ag	TEAD-YAP inh	GPR151 confirm	GPR119 counter
NC(=O)c1c(NC(=O)CCSc2ccccc2)sc2c1CCCC2	-	-	-	-	.	.
CCOC(=O)c1sc2nc(N)c(C#N)c(-c3ccc(Cl)cc3)c2c1N	-	-	6.6	-	-	-
CC(=O)c1cccc(Nc2ncnc3ccccc23)c1	-	-	-	-	.	.
Cc1nn(C)c(C)c1-c1nc(NCCO)c2ncn(C(C)C)c2n1	-	-	-	-	.	.
O=C(Nc1ccc(Cl)cc1)/C(=C/c1cccc([N+](=O)[O-])c1)NC(=O)C1CCCCC1	-	-	6.2	-	-	-
C=CCn1c(CCNC(=O)C(C)C)nc2ccccc21	-	-	7.0	-	-	-
CSCCC(NC(=O)c1ccc(Cl)c([N+](=O)[O-])c1)C(=O)O (configuration not stated)	-	-	5.3	-	-	-
Cc1c(S(=O)(=O)n2[nH]c(=O)c(CCO)c2C)sc2ccc(Cl)cc12	-	-	-	-	.	.
CCN(CC)c1ccc(/C=N/NC(=O)c2ccccc2Cl)c(O)c1	-	-	7.3	-	-	-
COc1ccc(CCNc2ccnc(Nc3ccc(N4CCOCC4)cc3)n2)cc1	-	-	8.3	78	-	60
CCNc1cc(N2CCN(C)CC2)c2noc3c2c1C(=O)c1ccccc1-3	-	-	-	-	.	.
CSc1nnc(C)c(=O)n1COC(=O)c1cc2ccccc2o1	-	-	7.5	-	-	-
CCCC1=NN(S(=O)(=O)c2ccc(C)cc2)C(O)(C(F)(F)F)C1 (configuration not stated)	-	-	5.5	-	-	-
CCCNc1ccc2ncc(-c3cc4ccccc4s3)n2n1	-	-	-	-	.	.
CCOC(=O)C1=C(C)NC2=C(C(=O)CCC2)C1c1cc2c(cc1[N+](=O)[O-])OCO2 (configuration not stated)	-	-	-	-	.	.
O=C1CCCN1CCn1cnc2c(Nc3ccc(N4CCOCC4)cc3)nc(N3CCc4ccccc4C3)nc21	-	-	13	-	-	-
COCCCNc1nc2nonc2nc1N1CCN(CCOc2ccccc2)CC1	-	-	7.2	-	-	-
COc1ccccc1CNC(=O)CSc1cc(C)[nH]c(=O)n1	-	-	12.0	-	-	-
Cc1cccc(C)c1NC(=O)c1cc2ccccc2oc1=O	-	-	6.0	-	-	-
COc1cc(NC(=S)NC(=O)c2ccc([N+](=O)[O-])cc2)ccc1NC(=O)c1ccco1	-	-	-	-	.	.
N/C(=N/OCc1ccc(Cl)c(Cl)c1)c1nonc1N	-	-	8.7	-	-	-
N[C@H](Cc1cccc(F)c1)c1nc2ccc(-c3cn[nH]c3)cc2[nH]1	-	-	-	-	.	.
O=C(c1cn(-c2ccccc2)nc1-c1cccs1)N1CCOCC1	-	-	-	-	.	.
O=C(Cc1nc2scc(-c3ccccc3)c2c(=O)[nH]1)N1CCCC1	-	-	-	-	.	.
O=C(Cn1nnnc1CN1CCCCCC1)N1CCCCC1c1cccnc1 (configuration not stated)	-	-	5.7	-	-	-
SMILES	FBW7 activator	MITF primary	GPR151 ag	TEAD-YAP inh	GPR151 confirm	GPR119 counter
Cn1c(=O)c2ccccc2n(C)c1=S	-	-	5.6	-	-	-
CCNS(=O)(=O)c1ccc(OC)c(Cl)c1Cl	-	-	-	-	.	.
c1ccc(NC2=NCCC2)cc1	-	-	7.1	-	-	-
COc1ccc(C(=O)COC(=O)c2ccccc2[N+](=O)[O-])cc1	-	-	-	-	.	.
CN(C)N1C(N)=C(C#N)C(c2ccc3ccccc3c2)C2=C1CCCC2=O (configuration not stated)	-	-	5.9	-	-	-
O=[N+]([O-])c1ccc(Sc2nc3ccccc3s2)cc1	-	-	-	-	.	.
COc1ccc(/C(O)=C2\C(=O)C(=O)N(Cc3cccnc3)C2c2ccccc2OC)c(C)c1 (configuration not stated)	-	-	-	-	.	.
O=C1c2ccccc2C(=O)N1Cc1cc(Cl)c2cccnc2c1O	-	-	-	-	.	.
Cc1ccc(NC(=O)c2ccccc2NC(=O)c2ccc(S(=O)(=O)N3CCc4ccccc43)cc2)c(C(=O)c2ccccc2)c1	-	-	8.7	-	-	-
O=C(N[C@H]1CCCCNC1=O)c1ccc(CN2CCC(c3ccccc3)CC2)[nH]c1=O	-	-	5.3	-	-	-
CC1Cc2ccccc2N1S(=O)(=O)c1nnc(NC(=O)c2ccccc2)s1 (configuration not stated)	-	-	-	-	.	.
NS(=O)(=O)c1ccc(N=Cc2cc(Cl)cc(Br)c2O)cc1	-	-	-	-	.	.
Cc1cc(NC(=O)C(C)N(c2ccc(Cl)cc2)S(C)(=O)=O)ccc1Br (configuration not stated)	-	-	6.4	-	-	-
Cc1nc2c(c(=O)[nH]1)CCN(Cc1ccc(N3CCCC3)c(F)c1)C2	-	-	-	-	.	.
Cc1ccc(CC(=O)N(CCCn2ccnc2)c2nc3ccccc3s2)c(C)c1	-	-	6.9	-	-	-
CN(C(=O)COc1ccc(C(C)(C)C)cc1)C1(C)CCS(=O)(=O)C1 (configuration not stated)	-	-	5.5	-	-	-
COc1ccc(C2CC(=O)C3=C(C2)Nc2ccccc2N(C(=O)C(F)(F)F)C3c2ccccc2)cc1 (configuration not stated)	-	-	5.1	-	-	-
NNC(=O)CCCNS(=O)(=O)c1ccc([N+](=O)[O-])cc1	-	-	5.7	-	-	-
O=C(CN1C(=O)CC(c2ccco2)Sc2ccccc21)Nc1ccc(F)cc1F (configuration not stated)	-	-	7.5	-	-	-
Cc1ccc(S(=O)(=O)NC(C)C(=O)Nc2cccc(C(F)(F)F)c2)cc1 (configuration not stated)	-	-	6.0	-	-	-
O=C(NCc1ccccc1)/C(=N\O)c1ccccc1	-	-	6.2	-	-	-
C/C(=N\NC(=O)COc1ccc(Cl)c(C)c1)c1cccs1	-	-	-	-	.	.
N#CCC(=O)N/N=C/c1cn(CC(=O)Nc2ccc(F)cc2)c2ccccc12	-	-	-	-	.	.
Cc1ccc(C)c(CN2CCc3nnc(CCNC(=O)c4cccnc4)n3CC2)c1	-	-	-	-	.	.
O=c1oc2cc(O)ccc2cc1-c1nnc(Nc2ccc(F)cc2)s1	-	-	-	-	.	.
CC(=O)c1ccc(NC(=O)CSc2nnc(C34CC5CC(CC(C5)C3)C4)n2C)cc1	-	-	6.2	-	-	-
O=C(Nc1cccc(O)c1)c1cc(S(=O)(=O)N2CCOCC2)c(Cl)cc1Cl	-	-	-	-	.	.
COc1ccc(C(=O)NCc2nnc(SCC(=O)c3ccccc3)n2C)cc1	-	-	6.5	-	-	-
CCN(CC)C(=O)C1CCCN(c2nc(NCCc3ccc(OC)cc3)c3ncn(Cc4ccc(C(F)(F)F)cc4)c3n2)C1 (configuration not stated)	-	-	6.8	-	-	-
